For assay [1], the system named is CRL-7250. As to the kind of experiment: Cytotoxic Profiling of Annotated Libraries Using Quantitative High-Throughput Screening (AID 1296008). Also: nearly all actives have a fitted effect of over 60% in size. The following applies: Five cell lines viability, CellTiter-Glo ATP luminescence, 48-72 h; max response: stronger effect = lower value. The procedure, abridged:
(§1)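 Compounds were pin-transferred onto cells and incubated 48 or 72 hr at 37 degree Celsius, 95% humidity. CellTiter-Glo was added, plates sat 10 min at room temperature, then ATP-coupled luminescence was imaged as the viability read-out.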

The test system of assay [2] is HEK293. Described as above. The following applies: Five cell lines viability, CellTiter-Glo ATP luminescence, 48-72 h; max response: stronger effect = lower value. In outline:
as §1

The values that follow come from PubChem BioAssay (NCATS).

Records with an inconclusive call do not appear. A number with no mark means an inactive call. Calls of active or inactive are those of the source. Calls follow the shape of the dose curve; as a rule, active = well fitted inhibition curve with a large enough effect; inconclusive = small, poorly fitted or top-dose-only effect; inactive = flat fitted curve, though single readings scatter.
% is scaled to controls: 0 for no effect and ±100 for the full control effect; potency is read from the fitted curve at half-maximal effect.

Turning to `CC1OC(OC2C(OC3C(O[C@H]4CC[C@@]5(C)C(CC[C@]6(C)C5C(=O)C=C5C7CC(C)(C)CC(O)[C@]7(C)CC[C@]56C)C4(C)C)OC(C(=O)O)C(O)C3O)OCC(O)C2O)C(O)C(O)C1O` (some centres undefined), the figures for the max response in assay [1] and in assay [2] were -0.894% and 2.13%, respectively.
In the same order, the values of `C=CC(C)(O)CC[C@H]1C(=C)CCC2[C@](C)(C(=O)O)CCC[C@@]21C` (some centres undefined) are 2.31% and -3.52%.
Consider `Cc1c(C(=O)N2CCOc3ccc(-c4ccc(N)nc4)cc3C2)ccc(S(C)(=O)=O)c1F`, for which the Potency in assay [1] was 4610 nM (active); in assay [2], 5800 nM (active).
Regarding `COc1ccc([C@H]2CNC(=O)C2)cc1OC1CCCC1`, the max response in assay [1] was -5.24%; in assay [2], -1.53%.
In the same order, the values of `Cc1noc(=O)c2ccc(NC(=O)C(O)(CC(C)(C)c3cccc4c3OCC4)C(F)(F)F)cc12` (centres undefined) are 3.52% and -10.8%.
In the same order, the values of `COc1ccc(CCO[C@@H]2CCCC[C@H]2N2CC[C@@H](O)C2)cc1OC` are -6.87% and 2.72%.
As to `O=S(=O)(NC1CCC(c2cc(F)ccc2F)(S(=O)(=O)c2ccc(Cl)cc2)CC1)C(F)(F)F` (centres undefined), in assay [1], the call was inactive. The max response in assay [2] was -4.12%.
As to `CCOc1ccc(S(=O)(=O)n2c(C)nc3ccccc32)cc1`, the values for the max response in assay [1] and in assay [2] were -1.87% and -8.26%, respectively.
Regarding `C=C[C@@]12COC(=O)C(=C)C1[C@@H](O)[C@H](C(=C)C(=O)OC)[C@@H](OC(=O)C(=C)CO)C2` (some centres undefined), the max response in assay [1] is -22.2%. The Potency in assay [2] was 10000 nM (active).
On to `Cc1cccc(-c2[nH]c(Cc3cccc(C(N)=O)c3)nc2-c2ccc3nccnc3c2)n1`, for which, in assay [1], the max response was 4.2%. For the same compound, in assay [2], the compound was classed as inactive.
Consider `Cc1cc(OCc2nnc(SC3CCCC3)n2-c2cccnc2)ccc1-c1ccc(S(C)(=O)=O)cc1`, for which the Potency in assay [1] was 411 nM (active); in assay [2], 291 nM (active).
On to `C[C@H](Oc1ccc(S(C)(=O)=O)cc1C(=O)N1CCN(c2ncc(C(F)(F)F)cc2F)CC1)C(F)(F)F`, for which the compound was called inactive in assay [1]. For the same compound, the max response in assay [2] is -24.7%.
For `COc1cc2c(cc1OC)-c1[nH]nc(Nc3cccc(F)c3)c1C2`, the Potency in assay [1] is 461 nM (active); in assay [2], 130 nM (active).
With `O=C(CCCCN1CCOCC1)Nc1ccc(-c2cccnc2)cc1`, the max response in assay [1] is -12%; in assay [2], 0.956%.
For `CCCCCCOc1cc2c(cc1N(C)c1ncc(C(=O)O)cn1)C(C)(C)CCC2(C)C`, in that order: 4.99% and 3.1%.
For `c1cc(OCCCN2CCCCC2)ccc1CN1CCCCC1`, in that order: -3.26% and -18.4%.
For `CC1(C)CCCC2(C)C(CO)C(CO)=CCC12` (centres undefined), in that order: -20.3% and -4.79%.
As for `CC(C)c1cc(C(=O)N2CC[C@@H](NC(=O)C3CC3)C2)n[nH]1`, the max response in assay [1] is -17.8%; in assay [2], -9.12%.
For `OC[C@@]1(O)CO[C@@H](OC[C@H]2O[C@@H](Oc3c[nH]c4ccccc34)[C@H](O)[C@@H](O)[C@@H]2O)[C@@H]1O`, in that order: -23.1% and -21.5%.
Regarding `Cc1cnc(Nc2ccc(F)cc2Cl)nc1-c1c[nH]c(C(=O)NC(CO)c2cccc(Cl)c2)c1` (centres undefined), the max response in assay [1] is -0.447%. Also, the Potency in assay [2] is 5800 nM (active).
On to `Cc1cc(O)cc(O[C@@H]2O[C@H](CO)[C@@H](O)[C@H](O)[C@H]2O)c1`, for which the compound was called inactive in assay [1]. The max response in assay [2] is 0.562%.
Consider `COc1ccc(N2CCOCC2)c2sc(NC(=O)N3CCC(C)(O)CC3)nc12`, for which the max response is 0.434% in assay [1] and -6.66% in assay [2].
For `CC1(C)CC[C@]2(C(=O)OC3OC(CO)C(O)C(O)C3O)CC[C@]3(C)C(=CCC4[C@@]5(C)CC[C@H](OC6OC(C(=O)O)C(O)C(OC7OC(CO)C(O)C(O)C7O)C6O)C(C)(C)C5CC[C@]43C)C2C1` (some centres undefined), in that order: 1.42% and 1.3%.
As to `C[C@@H]1O[C@@H](O[C@H]2[C@H](O[C@H]3CC[C@@]4(C)C(CC[C@]5(C)C4CC=C4[C@@H]6CC(C)(C)CC[C@]6(C(=O)O[C@@H]6OC[C@H](O)[C@H](O)[C@H]6O[C@@H]6O[C@@H](C)[C@H](O[C@@H]7O[C@H](CO)[C@@H](O)[C@H](O)[C@H]7O)[C@H](O)[C@H]6O)[C@H](O)C[C@]45C)C3(C)C)O[C@H](CO)[C@@H](O[C@@H]3OC[C@@H](O)[C@H](O)[C@H]3O)[C@@H]2O)[C@H](O)[C@H](O)[C@H]1O` (some centres undefined), the compound was called inactive in assay [1]. In addition, the max response in assay [2] was 4.66%.
Take `CC(C)(O)CC(CO)NC(=O)CC(O)CC(=O)Cc1ccccc1` (centres undefined): the max response in assay [1] was 2.18%; in assay [2], 0.672%.
In the same order, the values of `CC(C)(O[C@@H]1O[C@H](CO)[C@@H](O)[C@H](O)[C@H]1O)C(OC(=O)/C=C\c1ccc(O)cc1)C(=O)OCc1ccc(O[C@@H]2O[C@H](CO)[C@@H](O)[C@H](O)[C@H]2O)cc1` (some centres undefined) are -12.2% and -30.7%.
For `COc1ccc(CCO[C@@H]2O[C@H](CO[C@@H]3OC[C@H](O)[C@H](O)[C@H]3O)[C@@H](O)[C@H](O)[C@H]2O)cc1`, in that order: -3.54% and -0.354%.
